Among the data in PubChem BioAssay (NCI) are growth values, retold here.

SMILES strings stand for the structures. The panel holds about 83,000 compounds, 20% with a hit somewhere; the sample as a whole holds those more often.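 Compound tested at a single concentration for 48 hours in 96-well plates; a percent growth value below 10 was scored as active.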 Unmarked numbers belong to inactive results. Calls of active or inactive are those of the source.

What all share (test): NCI-60 one-dose screen, 48 h (100 = growth as untreated, 0 = no growth, -100 = all killed)
One assay concerns SK-MEL-2 melanoma. Particulars: 10 µM unless noted.
The subject of a further assay is EKVX NSCLC. The conditions noted are these: 10 µM unless noted.
The test system of the next assay is SN12C renal. Particulars: 10 µM unless noted.
The test system of another assay is UO-31 renal. Particulars: 10 µM unless noted.
Another assay relates to TK-10 renal. The conditions noted are these: 10 µM unless noted.
Another assay has as its system A498 renal. The conditions noted are these: 10 µM unless noted.
Another assay concerns CCRF-CEM leukemia. Particulars: 10 µM unless noted.
The test system of a further assay is MOLT-4 leukemia. The conditions noted are these: 10 µM unless noted.
In the next assay the test system is SR leukemia. The conditions noted are these: 10 µM unless noted.
Another assay relates to RPMI-8226 leukemia. Particulars: 10 µM unless noted.
The test system of another assay is OVCAR-8 ovarian. The conditions noted are these: 10 µM unless noted.
For another assay, the system named is OVCAR-5 ovarian. Particulars: 10 µM unless noted.
In another assay the test system is OVCAR-4 ovarian. Particulars: 10 µM unless noted.
The next assay relates to SK-OV-3 ovarian. Particulars: 10 µM unless noted.
The next assay relates to IGROV1 ovarian. The conditions noted are these: 10 µM unless noted.
The next assay concerns OVCAR-3 ovarian. The conditions noted are these: 10 µM unless noted.
A further assay relates to HS 578T breast. Particulars: 10 µM unless noted.
Another assay has as its system NCI/ADR-RES ovarian. The conditions noted are these: 10 µM unless noted.
A further assay concerns CAKI-1 renal. Particulars: 10 µM.

Consider `O=C(/C=C/c1ccccc1)Oc1ccc(/C=C/c2cc(OC(=O)/C=C/c3ccccc3)cc(OC(=O)/C=C/c3ccccc3)c2)cc1`, for which the growth in the assay with SK-MEL-2 melanoma is 105%; in the assay with EKVX NSCLC, 99.1%; with SN12C renal, 106%; in the assay with UO-31 renal, 82.9%; in the assay on TK-10 renal, 87%; in the assay with A498 renal, 91.3%. Also, the growth in the assay with CCRF-CEM leukemia is 91.1%; with MOLT-4 leukemia it was 86.8%; with SR leukemia, 92%; in the assay on RPMI-8226 leukemia, 99.8%; with OVCAR-8 ovarian it was 84.7%; in the assay with OVCAR-5 ovarian, 96.6%. Moreover, the growth in the assay with OVCAR-4 ovarian is 100%; in the assay with SK-OV-3 ovarian, 86.5%; with IGROV1 ovarian it was 98.6%; in the assay with OVCAR-3 ovarian, 107%; in the assay with HS 578T breast it was 95.9%; in the assay on NCI/ADR-RES ovarian, 103%.
`CCN(CC)CC(=O)Nc1c(C)cccc1C`: the growth with SK-MEL-2 melanoma was 104%; in the assay on EKVX NSCLC, 85.2%; in the assay on SN12C renal, 98.8%; with UO-31 renal it was 83.2%; in the assay with TK-10 renal, 116%; in the assay on CAKI-1 renal, 94.3%. Moreover, the growth in the assay on A498 renal is 102%; in the assay on CCRF-CEM leukemia it was 103%; in the assay on MOLT-4 leukemia it was 104%; in the assay with SR leukemia, 98.3%; in the assay on RPMI-8226 leukemia it was 114%; in the assay with OVCAR-8 ovarian, 107%. The growth in the assay with OVCAR-4 ovarian is 104%; in the assay with SK-OV-3 ovarian, 109%; with IGROV1 ovarian it was 106%; in the assay with OVCAR-3 ovarian, 118%; in the assay with HS 578T breast it was 110%; in the assay on NCI/ADR-RES ovarian it was 104%.
For the compound `C=C1C(=O)O[C@H]2[C@H]1CC/C(COC(=O)OC/C1=C/CC[C@@]3(C)O[C@H]3[C@H]3OC(=O)[C@@H](CN(C)C)[C@@H]3CC1)=C\CC[C@@]1(C)O[C@@H]21`, the growth in the assay on SK-MEL-2 melanoma is 27.4%; in the assay with EKVX NSCLC, 48.8%; in the assay with SN12C renal it was 10.7%; with UO-31 renal it was -16.2% (active); in the assay with TK-10 renal, -42.7% (active); in the assay with A498 renal it was 58.5%. In addition, the growth was -13.3% (active) in the assay with CCRF-CEM leukemia; -30.9% (active) in the assay with MOLT-4 leukemia; -8.72% (active) in the assay on SR leukemia; -5.37% (active) with RPMI-8226 leukemia; 9.26% (active) in the assay on OVCAR-8 ovarian; 7.16% (active) in the assay on OVCAR-5 ovarian. The growth is 46% with OVCAR-4 ovarian; 87.7% with SK-OV-3 ovarian; 10.4% with IGROV1 ovarian; -90.3% (active) in the assay with OVCAR-3 ovarian; 57.4% with HS 578T breast; 91.2% in the assay on NCI/ADR-RES ovarian.
`C=CC(C)(O)CCC1C(=C)CCC2C(C)(C)CCCC12C` (centres undefined): the growth in the assay with SK-MEL-2 melanoma is 92.2%; in the assay with EKVX NSCLC it was 96.7%; in the assay with SN12C renal, 108%; in the assay on UO-31 renal, 90.3%; in the assay with TK-10 renal, 83.3%; in the assay on A498 renal, 106%. In addition, the growth in the assay on CCRF-CEM leukemia was 124%; in the assay with MOLT-4 leukemia, 89.9%; with SR leukemia, 90.2%; with RPMI-8226 leukemia it was 102%; in the assay with OVCAR-8 ovarian, 114%; with OVCAR-5 ovarian it was 106%. In addition, the growth was 114% in the assay with OVCAR-4 ovarian; 94.1% with SK-OV-3 ovarian; 108% in the assay with IGROV1 ovarian; 105% in the assay on OVCAR-3 ovarian; 113% in the assay on HS 578T breast; 101% in the assay on NCI/ADR-RES ovarian.
Turning to `CCOC(=O)NNc1nncc2ccccc12`, the growth was 119% in the assay on SK-MEL-2 melanoma; 78.3% in the assay on EKVX NSCLC; 97% in the assay with SN12C renal; 90.4% in the assay with UO-31 renal; 106% in the assay with TK-10 renal; 84.1% with CAKI-1 renal. Moreover, the growth was 96% in the assay with A498 renal; 109% with CCRF-CEM leukemia; 94% with MOLT-4 leukemia; 93.3% with SR leukemia; 105% in the assay on RPMI-8226 leukemia; 98.2% with OVCAR-8 ovarian. The growth in the assay on OVCAR-4 ovarian was 116%; with SK-OV-3 ovarian it was 101%; with IGROV1 ovarian it was 106%; with OVCAR-3 ovarian, 121%; with HS 578T breast, 98.9%; in the assay with NCI/ADR-RES ovarian it was 103%.
Take `O=C(O)c1ccc(-c2nn(-c3ccc(C(=O)O)cc3)cc2/C=N/Nc2c(F)c(F)cc(F)c2F)cc1`: the growth was 99.1% in the assay with SK-MEL-2 melanoma; 103% with EKVX NSCLC; 107% with SN12C renal; 92.4% with UO-31 renal; 98.1% with TK-10 renal; 115% in the assay on A498 renal. The growth is 97.9% in the assay with CCRF-CEM leukemia; 92.8% with MOLT-4 leukemia; 94% in the assay on SR leukemia; 103% in the assay on RPMI-8226 leukemia; 108% in the assay on OVCAR-8 ovarian; 101% in the assay on OVCAR-5 ovarian. For the same compound, the growth in the assay with OVCAR-4 ovarian is 111%; with SK-OV-3 ovarian it was 97.9%; in the assay on IGROV1 ovarian it was 108%; in the assay with OVCAR-3 ovarian, 104%; in the assay with HS 578T breast, 112%; with NCI/ADR-RES ovarian, 105%.
`CC(C)(CCN=C(N)Nc1ccccn1)c1ccc(C(F)(F)F)cc1`: the growth with SK-MEL-2 melanoma was 38.5%; in the assay on EKVX NSCLC, 21.6%; in the assay on SN12C renal, 23.9%; in the assay with UO-31 renal, 14.4%; with TK-10 renal it was 37%; with A498 renal it was 57.2%. Further, the growth in the assay with CCRF-CEM leukemia is 7.26% (active); with MOLT-4 leukemia, -15.6% (active); with SR leukemia, -41.3% (active); with RPMI-8226 leukemia, -46.9% (active); with OVCAR-8 ovarian, 15.7%; in the assay with OVCAR-5 ovarian, 37.4%. Besides, the growth in the assay on OVCAR-4 ovarian was 22.3%; in the assay on SK-OV-3 ovarian, 42.5%; in the assay on IGROV1 ovarian it was 11.9%; in the assay with OVCAR-3 ovarian, 32.1%; in the assay on HS 578T breast it was 62.1%; with NCI/ADR-RES ovarian, 31.4%.
For `Cc1cccc(Cc2cnc(NC(=O)CCc3ccc(C)o3)s2)c1`, the growth is 30.6% in the assay on SK-MEL-2 melanoma; 43.8% in the assay with EKVX NSCLC; 31.1% in the assay on SN12C renal; 34% with UO-31 renal; 63.6% with TK-10 renal; -11.7% (active) in the assay on A498 renal. The growth with CCRF-CEM leukemia is 5.94% (active); with MOLT-4 leukemia it was 8.52% (active); in the assay with SR leukemia, 5.14% (active); in the assay with RPMI-8226 leukemia it was 5.07% (active); in the assay with OVCAR-8 ovarian, 20.3%; in the assay on OVCAR-5 ovarian it was 35.7%. In addition, the growth was 53.3% in the assay on OVCAR-4 ovarian; 24.5% with SK-OV-3 ovarian; 32.2% in the assay with IGROV1 ovarian; 2.58% (active) in the assay on OVCAR-3 ovarian; 27.6% in the assay on HS 578T breast; 17.2% with NCI/ADR-RES ovarian.
